# Data taken from PubChem BioAssay.
# Activity calls are given as the source filed them.
# Assays:
# [1] = compound effects on lung adenocarcinoma cell viability – A549, calcein-AM fluorescence, 48 h, basal, profiling panel (AID 1162); conditions: higher = more signal
# [2] = compound effects on differentiated 3T3-L1 adipocyte viability – cell-based, 3T3-L1 adipocytes, calcein-AM fluorescence, 48 h, basal, profiling panel (AID 1163); conditions: 3T3-L1 adipocytes viability, higher = more signal
# [3] = compound effects on hepatocellular carcinoma cell viability – HepG2, calcein-AM fluorescence, 48 h, basal, profiling panel (AID 1164); conditions: higher = more signal
# [4] = compound effects on multiple myeloma cell viability – MM1S, calcein-AM fluorescence, 48 h, basal, profiling panel (AID 1165); conditions: higher = more signal
# [5] = calcein-AM signal in unstimulated myeloma cells – cell-based, calcein-AM fluorescence, 48 h, PK04 Diversity Set, profiling panel (AID 1166); conditions: RPMI8226 myeloma viability, higher = more signal;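 further: cells grown under basal conditions without added stimulus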
# [6] = JC-1 mitochondrial signal, unstimulated HepG2 cells – cell-based, JC-1 fluorescence, 24 h, 100 nL compound, profiling panel (AID 1167); conditions: HepG2 mitochondrial potential, higher = more signal
# [7] = JC-1 mitochondrial signal, unstimulated adipocytes – cell-based, JC-1 fluorescence, 3T3-L1 adipocytes, 24 h, 100 nL compound, profiling panel (AID 1168); conditions: JC-1 mitochondrial fluorescence, higher = more signal, called active from +8 up or from −8 down
# [8] = JC-1 mitochondrial signal, unstimulated myeloma cells – cell-based, JC-1 fluorescence, RPMI8226, 24 h, 100 nL compound, profiling panel (AID 1169); conditions: JC-1 mitochondrial potential fluorescence, higher = more signal
# [9] = JC-1 mitochondrial signal, unstimulated MM1S myeloma – cell-based, JC-1 fluorescence, 24 h, 100 nL compound, profiling panel (AID 1170); conditions: MM1S mitochondrial potential, higher = more signal
# [10] = resazurin metabolic signal in A549 cells – cell-based, resazurin fluorescence, 24 h, PK04 Diversity Set, profiling panel (AID 1171); conditions: A549 viability, higher = more signal, called active from +8 up or from −8 down
# Further: test concentration not given here.
Compound,z-score [1],z-score [2],z-score [3],z-score [4],z-score [5],z-score [6],z-score [7],z-score [8],z-score [9],z-score [10]
CN(C)CCCCCCNC(=O)[C@@H]1C[C@@H]2C(=O)N[C@@H](Cc3ccccc3)C(=O)N2[C@@H]1c1ccc(O)cc1,-0.58,0.502,-0.948,-1.45,-0.571,-1.15,-1.42 (inactive),-0.00023,0.0429,-1.03 (inactive)
C=C(C)[C@@H]1CC=C(C(O)C2C=CC3C(=O)N(c4ccccc4)C(=O)C3N2Nc2ccccc2)CC1 (stereo not given in full),1.62,-0.63,1.16,-0.646,-1.05,-1.95,-0.27 (inactive),-0.45,-0.31,0.296 (inactive)
O=C(N1CCCCC1)[C@]1(Cc2ccccc2)N=C(c2ccc(OCCCO)cc2)O[C@@H]1c1ccccc1,-1.69,1.16,-2.04,-3.35,-4.43,-1.06,-0.515 (inactive),-1.26,-2.03,0.528 (inactive)
CO[C@H]1O[C@H](CO)[C@@H](OC(=O)Nc2ccc(Oc3ccccc3)cc2)[C@H](OC(=O)Nc2ccc3c(c2)OCO3)[C@H]1OC(=O)Nc1ccc2c(c1)OCO2,-0.331,0.377,0.106,-0.789,-0.594,-0.185,2.17 (inactive),-0.583,0.818,0.104 (inactive)
O=C1NC(=O)C2C1C=CC(C(O)c1cccs1)N2Nc1ccc(Cl)cc1Cl (stereo not given),-0.599,-0.191,-0.165,-1.71,-0.884,-2.1,0.0583 (inactive),0.236,-0.219,-0.523 (inactive)
COC(=O)[C@@]1(Cc2ccc(F)cc2)[C@H]2c3cc(C(=O)N4CCCC4)n(CCCNc4ncc(C(F)(F)F)cc4Cl)c3C[C@H]2CN1C(=O)c1ccccc1,-0.386,-0.68,0.0224,-1.48,-1.13,1.12,-1.8 (inactive),-0.501,-1.2,-0.733 (inactive)
O=C(c1ccccc1)N1Cc2ccccc2C[C@@]2(COC(c3ccc(OCCCO)cc3)=N2)C1=O,0.603,0.697,0.81,-0.516,0.0855,1.47,-0.768 (inactive),-0.676,0.392,2.08 (inactive)
COc1cc(NN2C(C(O)c3ccco3)C=CC3C(=O)N(c4ccccc4)C(=O)C32)cc(OC)c1OC (stereo not given),-0.5,0.117,-0.337,0.0511,-0.307,-0.955,-0.967 (inactive),0.187,-1.31,-1.54 (inactive)
C=C(CCCC)/C(=C/C[C@@H](OC(C)=O)c1ccc(OCCO)cc1)c1cnc2ccccc2c1,2.57,0.197,1.12,-1.27,-0.0971,1.65,-0.38 (inactive),-0.364,-1.16,0.775 (inactive)
CO[C@H]1O[C@H](CO)[C@@H](OC(=O)Nc2cccc(F)c2)[C@H](OC(=O)Nc2ccccc2)[C@@H]1OC(=O)Nc1ccccc1,-1.61,0.18,-2.08,-3.43,-4.24,-0.702,-1.66 (inactive),-1.22,-1.07,-3.16 (inactive)
C[C@H]1C2[C@H](Cc3ccccc3)NC(=O)[C@]23C(=O)N[C@H](Cc2ccccc2)C(=O)N2CCC[C@H]2C(=O)NC/C=C\C/C=C/C3[C@@H]2O[C@]12C (stereo not given in full),1.4,0.993,0.445,0.0625,-0.0608,0.725,0.736 (inactive),-0.243,-0.634,0.559 (inactive)
COC(=O)[C@@]1(Cc2ccc(OC)cc2)[C@H]2c3cc(C(=O)N4CCCC4)n(Cc4ccc(O)c(OC)c4)c3C[C@H]2CN1C(=O)c1ccccc1,-0.226,0.174,0.321,0.11,-0.243,2.27,-0.183 (inactive),-0.221,-0.933,-1.47 (inactive)
O=C1OCCC/C=C\[C@H]2OC34C=CCN(Cc5ccccc5)C(=O)[C@H]3N(CCCO)C(=O)[C@@H]4C12 (stereo not given in full),-0.0592,-0.0687,0.556,1.58,0.438,0.315,0.478 (inactive),0.0319,1.44,0.0483 (inactive)
COc1cc(C(O)C2C=CC3C(=O)NC(=O)C3N2Nc2ccccn2)cc(OC)c1OC (stereo not given),-0.928,-0.66,-1.31,-0.494,0.611,-1.2,-0.524 (inactive),-0.0982,-0.0424,-0.706 (inactive)
Cc1ccc(S[C@]2(C(=O)NCCCN(C)C)CC(=O)N(Cc3cc(C(F)(F)F)cc(C(F)(F)F)c3)[C@@H]2c2ccc(CO)cc2)cc1,-0.159,0.374,-0.767,-0.47,0.51,0.263,-0.849 (inactive),0.199,0.339,-0.106 (inactive)
CC(C)CNC(=O)[C@@]1(Cc2ccccc2I)c2ccccc2C(=O)N(C2CCCCC2)[C@H]1c1ccc(CO)cc1,-0.175,-0.316,-0.762,-1.45,-2.39,-0.396,-0.485 (inactive),-0.594,-0.213,0.623 (inactive)

Compound,z-score [1],z-score [2],z-score [3],z-score [4],z-score [5],z-score [6],z-score [7],z-score [8],z-score [9],z-score [10]
C=CC[C@@]1(C(=O)NCCN2CCOCC2)N=C(c2ccc(OCCCO)cc2)O[C@@H]1c1ccccc1N=[N+]=[N-],0.391,-0.187,0.55,-0.669,-0.394,1.42,0.602 (inactive),-0.244,-0.322,-0.0072 (inactive)
CN1C(=O)C2C=CC(C(O)c3ccccc3)N(N(c3ccccc3)c3ccccc3)C2C1=O (stereo not given),-0.948,-0.669,-0.373,0.0913,-0.383,-0.885,-0.791 (inactive),0.538,0.102,-0.166 (inactive)
CC(C)C(=C=CC[C@@H](O)c1ccc(OCCO)cc1)C[C@@H](O)COCc1ccccc1,2.2,1.46,1.2,-0.619,0.471,1.52,0.404 (inactive),-0.147,-1.11,0.343 (inactive)
COC(=O)[C@@]1(Cc2ccc(F)cc2)[C@H]2c3cc(C(=O)N(C)C)n(Cc4ccc(Cl)c(C(F)(F)F)c4)c3C[C@H]2CN1C(=O)c1ccccc1,-1.16,-0.207,-1.04,-2.26,-4.06,1.96,-1.47 (inactive),-0.854,-1.54,-1.27 (inactive)
CC1(C)[C@@H]2CC(C(O)C3C=CC4C(=O)N(Cc5ccccc5)C(=O)C4N3n3cnnc3)=C[C@H]1C2 (stereo not given in full),-0.868,-0.622,0.0607,-0.0282,0.346,-0.237,0.352 (inactive),-0.124,-0.649,1.18 (inactive)
CCCCN1CC=CC23O[C@@H]4C=CCCOC(=O)C4[C@H]2C(=O)N(CCCCCCO)[C@@H]3C1=O (stereo not given in full),0.384,-0.585,0.441,1.51,-0.363,0.493,0.271 (inactive),-0.109,-0.399,-0.176 (inactive)
COc1cc2c(cc1OC)CN(C(=O)[C@H]1[C@@H]3C(=O)O[C@@H](c4ccccc4)[C@@H](c4ccccc4)N3[C@@H](c3ccc(O)cc3)[C@]13C(=O)Nc1ccc(C#CCCO)cc13)CC2,0.0351,1.04,-0.162,-0.233,-1.46,-1.46,0.292 (inactive),-0.568,0.0874,0.125 (inactive)
CC(C)C(O)C1C=CC2C(=O)N(c3ccccc3)C(=O)C2N1Nc1ccc([N+](=O)[O-])cc1 (stereo not given),-0.821,-1.18,0.497,0.637,-0.023,-1.41,-1.37 (inactive),0.766,-1.07,-0.397 (inactive)
CCCCCN1CC=CC23O[C@@H]4C=CCCOC(=O)C4[C@H]2C(=O)N(CCCCCO)[C@@H]3C1=O (stereo not given in full),0.0264,-1.3,0.542,1.8,1.74,0.301,-0.0303 (inactive),0.159,-0.849,0.26 (inactive)
COc1cc2c(cc1OC)CN(C(=O)[C@H]1[C@@H]3C(=O)O[C@@H](c4ccccc4)[C@@H](c4ccccc4)N3[C@@H](c3ccc(O)cc3)[C@]13C(=O)Nc1ccccc13)CC2,-0.214,-0.843,0.394,-0.723,-1.47,-1.2,0.977 (inactive),-0.542,-0.594,-0.0574 (inactive)
CC(C)[Si](C#Cc1ccc(Oc2ccccc2)cc1)(O[Si](C#Cc1ccc(Oc2ccccc2)cc1)(C(C)C)C(C)C)C(C)C,0.271,0.587,-0.377,-1.58,-0.743,-0.683,0.733 (inactive),0.0384,-0.00729,0.162 (inactive)
NC(=O)NCC#Cc1ccc2c(c1)[C@]1(C(=O)N2)[C@H](C(=O)Nc2nc3ccccc3s2)[C@H]2C(=O)O[C@H](c3ccccc3)[C@H](c3ccccc3)N2[C@@H]1c1ccccc1OCCO,-0.38,2.01,0.374,-0.513,-1.12,-3.23,2.92 (inactive),-0.517,-0.815,0.28 (inactive)
C=CCN1C(=O)[C@@]2(CC=C)N=C(c3ccc(OCCCO)cc3)O[C@H]2c2ccccc21,0.248,1.68,-0.515,-3.41,-3.72,1.62,2.61 (inactive),-1.02,-2.1,-2.08 (inactive)
CCOC(=O)C[C@H]1[C@H](OC(=O)c2ccc(C(=O)c3ccccc3)cc2)[C@@H](NC(=O)CC(C)C)c2cc(OCCCO)ccc2N1C(=O)c1ccc2ccccc2n1,0.713,-0.177,0.592,0.143,0.263,2.53,1.59 (inactive),0.944,-0.67,0.59 (inactive)
CN(C)C(=O)[C@]1(Cc2ccccc2N=[N+]=[N-])N=C(c2ccc(OCCCO)cc2)O[C@@H]1c1ccccc1N=[N+]=[N-],0.03,0.899,-0.468,-3.3,-3.67,1.53,1.41 (inactive),-0.946,-1.8,-2.16 (inactive)
